Consider 40 compounds from PubChem BioAssay AID1224855 (National Center for Advancing Translational Sciences (NCATS), 2016).

Structures are written as SMILES. Results filed as inconclusive are left out. Active and inactive are the calls of the source. Calls come from the whole dose curve; as a rule, active = well fitted inhibition curve with a large enough effect; inconclusive = small, poorly fitted or top-dose-only effect; inactive = no such curve, though single readings can be large or run the other way.

A short description of this assay: Confirmation assay for measurement of the activity of small molecule inhibitors on Zika virus induced Caspase-3 activity in human iPSC derived neural progenitor cells (hNPCs). The note with it: hNPC ZIKV-induced caspase-3/7, Caspase-Glo luminescence, 6 h; series mostly up to 46.1 µM. From the text: National Center for Advancing Translational Sciences [NCATS] Johns Hopkins University School of Medicine Florida State University Assay Overview: Increase in the Caspase-3 activity indicates an activation of apoptosis cell death pathway caused by Zika virus infection in certain types of neuronal cells including human neural progenitor cells (hNPCs), astrocytes, and astrocytoma cell line (SNB-19). This cell-based caspase-3 activity assay measures the increased caspase-3 activity in the human iPSC derived neural progenitor cells (hNPCs) after a 6-hour Zika virus infection with a luminescence readout. A decrease in the luminescence signal in this assay by small molecule treatment indicates an inhibitory effect of that small molecule on the Zika virus induced caspase-3 activity that may correlate with its effect on reduction of Zika virus caused cell death.
Assay Protocol Summary: The medium for hNPCs consists of DMEM/F12, N2 supplement (ThermoFisher, Cat.# 17502048), NEAA (ThermoFisher, Cat. # 11140050), 2 ug/ml heparin, 2 uM cyclopamine, and B27 (ThermoFisher, Cat. # 17504044). A Caspase-Glo 3/7 assay kit (catalog number G8092; Promega, Madison, WI) was used to detect caspase-3 activity induced by Zika virus infection in human cells. The reagent mixture was reconstituted as described in the protocol from the manufacturer. Polystyrene tissue culture treated and PDL coated white plates were obtained from Greiner Bio-One (Monroe, NC). Cells were seeded in 384- or 1536-well assay plates and cultured at 37 C with 5% CO2 for 16 to 20 hours. The typical cell seeding density in the 1536-well plate assay is 350 cells/well in 3 ul medium for hNPCs in tissue culture treated plates. Compounds were added to cells and incubated for one hour before addition of ZIKV solution to cells (2 FFU/cell). After incubation at 37 C with 5% CO2 for 6 hours, the reagent mixture of Caspase-Glo 3/7 assay kit was added to each well, followed by incubation at room temperature for 30 minutes. The luminescence intensity of the assay plates was measured using a ViewLux plate reader (PerkinElmer). Data were normalized by using the cell-containing wells without ZIKV as a negative control (0% induction of caspase 3/7 activity) and wells containing ZIKV infected cells (Caspase-3 activity induced) as a positive control (100% induction of caspase 3 activity). The percentage inhibitions of the increased Caspase-3 activity by small molecule inhibitors were then calculated.
As to `N[C@H](CSC(c1ccccc1)(c1ccccc1)c1ccccc1)C(=O)O`, the Potency result was “inactive”.

As for `CC[C@@]1(O)C[C@H](O[C@H]2C[C@H](N(C)C)[C@H](O[C@H]3C[C@H](O)[C@H](O[C@H]4CCC(=O)[C@H](C)O4)[C@H](C)O3)[C@H](C)O2)c2c(cc3c(c2O)C(=O)c2c(O)cccc2C3=O)[C@@H]1C(=O)OC`, the Potency result was “inactive”.

Take `O=S(=O)(O)c1ccc2nc(-c3ccccc3)[nH]c2c1`: the Potency was 1.23 µM (active).

Regarding `CCCS(=O)c1ccc2nc(NC(=O)OC)[nH]c2c1` (stereo not given), the Potency was 8.69 µM (active).

Consider `Cc1csc(NC(=O)c2sc3nc4c(c(C(F)(F)F)c3c2N)CCC4)n1`, for which the Potency is 15.5 µM (active). With `O=c1c2ccccc2nc2n1CCc1c-2[nH]c2ccccc12` the figure was 4.35 µM (active). With `CCCCCCCCCCCC(=O)[O][Sn]([CH2]CCC)([CH2]CCC)[O]C(=O)CCCCCCCCCCC` the entry was “inactive”; with `CCN1/C(=C/C=C/c2sc3ccccc3[n+]2CC)Sc2ccccc21`, “inactive”; with `CC=CC[C@@H](C)C(=O)[C@H]1C(=O)N[C@@H](C(C)C)C(=O)N(C)CC(=O)N(C)[C@@H](CC(C)C)C(=O)N[C@@H](C(C)C)C(=O)N(C)[C@@H](CC(C)C)C(=O)N[C@@H](C)C(=O)N[C@H](C)C(=O)N(C)[C@@H](CC(C)C)C(=O)N(C)[C@@H](CC(C)C)C(=O)N(C)[C@@H](C(C)C)C(=O)N1C`, “inactive”. With `Nc1ccc(O)c(C(=O)O)c1` the entry was “inactive”. As for `NC(=O)c1cccc2[nH]c(-c3ccc([C@H]4CCCN4)cc3F)nc12`, the Potency is 13.8 µM (active). As for `COc1cccc(-c2ccc(NC(=O)C3=C(C(=O)O)CCC3)c(F)c2)c1`, the figure is 2.45 µM (active); as for `CN1CC(=O)N/C1=N/C(=O)Nc1cccc(Cl)c1`, 4.35 µM (active).

With `c1ccc2[nH]c(-c3cscn3)nc2c1`, the Potency was 9.75 µM (active). As for `CN(C)c1ccc(N=NS(=O)(=O)O)cc1`, the entry is “inactive”.

Turning to `COc1cccc(-c2cc(=O)c3ccccc3o2)c1N`, the Potency is 4.89 µM (active). With `CC(=O)Nc1ccc([C@H](C)C(=O)Nc2ncc(C(C)C)s2)cc1` the figure was 17.3 µM (active); with `O=S(=O)(O)CCSSCCS(=O)(=O)O`, “inactive”. With `CC(O)=C(C#N)C(=O)Nc1ccc(C(F)(F)F)cc1` the figure was 0.774 µM (active); with `CCCCCNC(=O)N1CCC(CN(Cc2ccc(Cl)cc2)Cc2ccc([N+](=O)[O-])s2)C1` (stereo not given), “inactive”. Take `O=C(O)[C@@H](c1ccc(OCc2ccc3ccccc3n2)cc1)C1CCCC1`: the Potency is 6.9 µM (active). With `CC(C)OC(=O)CCCC=CC[C@@H]1[C@H](C=C[C@@H](O)COc2cccc(C(F)(F)F)c2)[C@H](O)C[C@@H]1O` the entry was “inactive”; with `CC(C)c1ccc2oc3nc(N)c(C(=O)O)cc3c(=O)c2c1`, 1.73 µM (active); with `COc1cccc2c1C(=O)c1c(O)c3c(c(O)c1C2=O)C[C@@](O)(C(=O)CO)C[C@@H]3O[C@H]1C[C@H](N)[C@H](O[C@@H]2CCCCO2)[C@H](C)O1`, “inactive”. With `Nc1ccc(-c2ccc3ccccc3n2)cc1` the figure was 3.88 µM (active); with `CNC1[C@H](O)C(O[C@@H]2C(O)C(O[C@H]3O[C@H]([C@@H](C)NC)CC[C@H]3N)[C@@H](N)C[C@H]2N)OC[C@]1(C)O` (stereo not given in full), “inactive”.

For the compound `COCCn1c2c([n+](Cc3cnccn3)c1C)C(=O)c1ccccc1C2=O`, the Potency was 6.15 µM (active). As for `O=C1NC(=O)C(=Cc2ccc(-c3ccc(F)cc3)o2)S1`, the figure is 9.75 µM (active); as for `Cc1cc(O)c2c(c1)C(=O)c1cc(O)cc(O)c1C2=O`, 1.95 µM (active). With `COc1ccc(CC2=NN3C([C@@H](CCc4ccccc4)[C@@H](C)O)=NC(C)C3C(=O)N2)cc1OC` (stereo not given in full) the entry was “inactive”. For the compound `CC(=C(CCOC(=O)C(C)C)SSC(CCOC(=O)C(C)C)=C(C)N(C=O)Cc1cnc(C)nc1N)N(C=O)Cc1cnc(C)nc1N`, the Potency entry was “inactive”.

As for `Cc1nc(-c2ccc(OCC(C)C)c(C#N)c2)sc1C(=O)O`, the Potency is 3.88 µM (active).

For `O=C(Nc1ccc(OC(F)(F)F)cc1)c1sccc1NCc1ccnc2ccccc12`, the Potency was 6.15 µM (active). As for `CCCCCCCC/C=C/C(=O)O`, the entry is “inactive”. Consider `COc1ccc(-c2cc(=O)c3c(O)cc(O)cc3o2)cc1O`, for which the Potency was 9.75 µM (active). With `O=C1C[C@@H](c2ccc(O)cc2)Oc2cc(O)cc(O)c21` the figure was 17.3 µM (active). As for `Clc1ccccc1-c1nc(-c2ccncc2)no1`, the figure is 4.35 µM (active).

`O=c1oc2cc(O)ccc2s1`: the Potency result was “inactive”. As for `CN(C)CCCSc1ccccc1NC(=O)/C=C/c1ccccc1`, the figure is 17.3 µM (active); as for `CC(C)Oc1ccc2c(=O)c(-c3ccccc3)coc2c1`, 6.15 µM (active).
